Data taken from PubChem BioAssay AID1159580 (chemical genetic matrix, 2015).
Hit rate of the full screen: of about 5,500 compounds, about 2,000 (36%) were called active. Not shown: some 18% with an inconclusive outcome. Cut-off read from the data, not from the text of the source: active = normalized growth mostly below about 0.91 (no sharp cut-off); inconclusive = no clear call, values can overlap the other calls; inactive = mostly above about 0.92. The list shows a part of the results.

Experiment: chemical genetic growth profiling, strain panel (AID 1159580);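 note: tested at 20 µM; growth read once vehicle control cultures reached saturation at 30 °C; 1 = growth at the plate median or of vehicle wells; lower values mean less growth of the strain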
Conditions: growth OD

Measured: normalized growth

CCC(C)C(=O)c1c(O)c(C)c2oc3c(C)c(O)c(C(=O)C(C)CC)c(O)c3c2c1O (stereo not drawn)
inactive: S. cerevisiae deletion strains, locus YAL021C, strain ccr4, hits give low values 0.972 | S. cerevisiae deletion strains, locus YAL026C, strain drs2, hits give low values 0.982 | S. cerevisiae deletion strains, locus YAL030W, strain snc1, hits give low values 0.983 | S. cerevisiae deletion strains, locus YBL061C, strain skt5, hits give low values 0.98 | S. cerevisiae deletion strains, locus YBR009C, strain hhf1, hits give low values 0.977 | S. cerevisiae deletion strains, locus YBR021W, strain FUR4, hits give low values 1.05 | S. cerevisiae deletion strains, locus YBR023C, strain chs3, hits give low values 0.971 | S. cerevisiae deletion strains, locus YBR171W, strain sec66, hits give low values 0.995 | S. cerevisiae deletion strains, locus YBR229C, strain ROT2, hits give low values 0.996 | S. cerevisiae deletion strains, locus YBR231C, strain swc5, hits give low values 0.925 | S. cerevisiae deletion strains, locus YBR279W, strain paf1, hits give low values 0.988 | S. cerevisiae deletion strains, locus YCL011C, strain gbp2, hits give low values 0.98 | S. cerevisiae deletion strains, locus YCL016C, strain dcc1, hits give low values 0.973 | S. cerevisiae deletion strains, locus YCL029C, strain bik1, hits give low values 0.943 | S. cerevisiae deletion strains, locus YCL069W, strain vba3, hits give low values 1 | S. cerevisiae deletion strains, locus YCR088W, strain abp1, hits give low values 0.997 | S. cerevisiae deletion strains, locus YDL005C, strain med2, hits give low values 0.979 | S. cerevisiae deletion strains, locus YDL035C, strain GPR1, hits give low values 0.953 | S. cerevisiae deletion strains, locus YDL040C, strain nat1, hits give low values 0.994 | S. cerevisiae deletion strains, locus YDL074C, strain BRE1, hits give low values 0.949 | S. cerevisiae deletion strains, locus YDL101C, strain DUN1, hits give low values 0.959 | S. cerevisiae deletion strains, locus YDL134C, strain PPH21, hits give low values 0.977 | S. cerevisiae deletion strains, locus YDL192W, strain arf1, hits give low values 0.976 | S. cerevisiae deletion strains, locus YDR001C, strain nth1, hits give low values 1.01 | S. cerevisiae deletion strains, locus YDR069C, strain doa4, hits give low values 0.919 | S. cerevisiae deletion strains, locus YDR101C, strain arx1, hits give low values 0.987 | S. cerevisiae deletion strains, locus YDR150W, strain NUM1, hits give low values 0.966 | S. cerevisiae deletion strains, locus YDR159W, strain sac3, hits give low values 0.965 | S. cerevisiae deletion strains, locus YDR162C, strain NBP2, hits give low values 0.997 | S. cerevisiae deletion strains, locus YDR195W, strain ref2 0.977 | S. cerevisiae deletion strains, locus YDR297W, strain sur2, hits give low values 0.989 | S. cerevisiae deletion strains, locus YDR318W, strain mcm21, hits give low values 0.967 | S. cerevisiae deletion strains, locus YDR334W, strain swr1, hits give low values 1 | S. cerevisiae deletion strains, locus YDR335W, strain msn5, hits give low values 0.997 | S. cerevisiae deletion strains, locus YDR388W, hits give low values 0.961 | S. cerevisiae deletion strains, locus YDR392W, strain spt3, hits give low values 0.921 | S. cerevisiae deletion strains, locus YDR502C, strain sam2, hits give low values 0.935 | S. cerevisiae deletion strains, locus YEL003W, strain gim4, hits give low values 0.983 | S. cerevisiae deletion strains, locus YEL037C, strain rad23, hits give low values 1.01 | S. cerevisiae deletion strains, locus YEL061C, strain CIN8 (second series), hits give low values 1 | S. cerevisiae deletion strains, locus YEL061C, strain CIN8, hits give low values 0.97 | S. cerevisiae deletion strains, locus YER015W, strain faa2, hits give low values 0.983 | S. cerevisiae deletion strains, locus YER016W, strain bim1, hits give low values 0.996 | S. cerevisiae deletion strains, locus YER110C, hits give low values 0.975 | S. cerevisiae deletion strains, locus YER111C, strain swi4, hits give low values 0.984 | S. cerevisiae deletion strains, locus YER155C, strain BEM2 (second series), hits give low values 0.934 | S. cerevisiae deletion strains, locus YER155C, strain BEM2, hits give low values 1.02 | S. cerevisiae deletion strains, locus YER167W, strain BCK2, hits give low values 0.956 | S. cerevisiae deletion strains, locus YFR010W, strain ubp6, hits give low values 0.978 | S. cerevisiae deletion strains, locus YGL078C, strain dbp3, hits give low values 0.987 | S. cerevisiae deletion strains, locus YGL167C, strain pmr1, hits give low values 1 | S. cerevisiae deletion strains, locus YGL173C, strain kem1, hits give low values 0.97 | S. cerevisiae deletion strains, locus YGL227W, strain vid30, hits give low values 1 | S. cerevisiae deletion strains, locus YGL240W, strain doc1, hits give low values 0.949 | S. cerevisiae deletion strains, locus YGL248W, strain PDE1, hits give low values 0.984 | S. cerevisiae deletion strains, locus YGL253W, strain hxk2, hits give low values 1 | S. cerevisiae deletion strains, locus YGR135W, strain pre9, hits give low values 0.941 | S. cerevisiae deletion strains, locus YGR252W, strain gcn5, hits give low values 1.09 | S. cerevisiae deletion strains, locus YHR013C, strain ard1, hits give low values 0.969 | S. cerevisiae deletion strains, locus YHR027C, strain rpn1, hits give low values 0.998 | S. cerevisiae deletion strains, locus YHR030C, strain SLT2, hits give low values 0.964 | S. cerevisiae deletion strains, locus YHR079C, strain IRE1 (second series), hits give low values 0.979 | S. cerevisiae deletion strains, locus YHR094C, strain hxt1, hits give low values 0.999 | S. cerevisiae deletion strains, locus YHR129C, strain ARP1, hits give low values 0.952 | S. cerevisiae deletion strains, locus YHR142W, strain chs7, hits give low values 1.02 | S. cerevisiae deletion strains, locus YHR200W, strain rpn10, hits give low values 0.988 | S. cerevisiae deletion strains, locus YIL066C, strain RNR3, hits give low values 0.943 | S. cerevisiae deletion strains, locus YIL073C, strain SPO22, hits give low values 1.01 | S. cerevisiae deletion strains, locus YIL125W, strain kgd1, hits give low values 0.997 | S. cerevisiae deletion strains, locus YIR030C, strain dcg1, hits give low values 0.978 | S. cerevisiae deletion strains, locus YJL092W, strain hpr5, hits give low values 1 | S. cerevisiae deletion strains, locus YJL095W, strain BCK1 (second series), hits give low values 0.985 | S. cerevisiae deletion strains, locus YJL095W, strain BCK1, hits give low values 0.882 | S. cerevisiae deletion strains, locus YJL115W, strain asf1, hits give low values 1.01 | S. cerevisiae deletion strains, locus YJL129C, strain trk1, hits give low values 1.02 | S. cerevisiae deletion strains, locus YJL134W, strain LCB3, hits give low values 0.978 | S. cerevisiae deletion strains, locus YJL154C, strain vps35, hits give low values 1.01 | S. cerevisiae deletion strains, locus YJL164C, strain tpk1, hits give low values 0.977 | S. cerevisiae deletion strains, locus YJL166W, strain qcr8, hits give low values 0.983 | S. cerevisiae deletion strains, locus YJL168C, strain set2, hits give low values 0.983 | S. cerevisiae deletion strains, locus YJL187C, strain SWE1, hits give low values 0.983 | S. cerevisiae deletion strains, locus YJR043C, strain POL32, hits give low values 0.936 | S. cerevisiae deletion strains, locus YJR075W, strain HOC1, hits give low values 0.96 | S. cerevisiae deletion strains, locus YKL068W, hits give low values 0.965 | S. cerevisiae deletion strains, locus YKL160W, strain elf1, hits give low values 0.979 | S. cerevisiae deletion strains, locus YKR001C, strain vps1, hits give low values 0.952 | S. cerevisiae deletion strains, locus YKR026C, strain gcn3, hits give low values 1.01 | S. cerevisiae deletion strains, locus YKR091W, strain srl3, hits give low values 0.992 | S. cerevisiae deletion strains, locus YLL001W, strain dnm1, hits give low values 0.98 | S. cerevisiae deletion strains, locus YLL026W, hits give low values 0.996 | S. cerevisiae deletion strains, locus YLL041C, strain sdh2, hits give low values 1.01 | S. cerevisiae deletion strains, locus YLR027C, strain aat2, hits give low values 0.965 | S. cerevisiae deletion strains, locus YLR102C, strain apc9, hits give low values 0.98 | S. cerevisiae deletion strains, locus YLR221C, strain rsa3, hits give low values 0.957 | S. cerevisiae deletion strains, locus YLR258W, strain gsy2, hits give low values 0.971 | S. cerevisiae deletion strains, locus YLR262C, strain YPT6 (second series), hits give low values 0.949 | S. cerevisiae deletion strains, locus YLR262C, strain YPT6, hits give low values 0.773 | S. cerevisiae deletion strains, locus YLR268W, strain sec22, hits give low values 0.904 | S. cerevisiae deletion strains, locus YLR320W, strain mms22, hits give low values 0.954 | S. cerevisiae deletion strains, locus YLR330W, strain CHS5, hits give low values 0.979 | S. cerevisiae deletion strains, locus YLR342W, strain FKS1 (second series), hits give low values 0.92 | S. cerevisiae deletion strains, locus YLR342W, strain FKS1, hits give low values 0.968 | S. cerevisiae deletion strains, locus YLR357W, strain rsc2, hits give low values 0.957 | S. cerevisiae deletion strains, locus YLR370C, strain arc18, hits give low values 0.983 | S. cerevisiae deletion strains, locus YLR371W, strain rom2, hits give low values 0.973 | S. cerevisiae deletion strains, locus YLR384C, strain iki3, hits give low values 0.975 | S. cerevisiae deletion strains, locus YLR418C, strain cdc73, hits give low values 0.974 | S. cerevisiae deletion strains, locus YML016C, strain PPZ1, hits give low values 0.974 | S. cerevisiae deletion strains, locus YML032C, strain rad52, hits give low values 0.94 | S. cerevisiae deletion strains, locus YML120C, strain ndi1, hits give low values 0.989 | S. cerevisiae deletion strains, locus YML124C, strain tub3, hits give low values 0.992 | S. cerevisiae deletion strains, locus YMR058W, strain fet3, hits give low values 0.986 | S. cerevisiae deletion strains, locus YMR078C, strain ctf18, hits give low values 0.989 | S. cerevisiae deletion strains, locus YMR125W, strain sto1, hits give low values 0.969 | S. cerevisiae deletion strains, locus YMR129W, hits give low values 0.981 | S. cerevisiae deletion strains, locus YMR205C, strain PFK2, hits give low values 0.967 | S. cerevisiae deletion strains, locus YMR223W, strain ubp8, hits give low values 0.957 | S. cerevisiae deletion strains, locus YMR231W, strain pep5, hits give low values 0.993 | S. cerevisiae deletion strains, locus YMR263W, strain SAP30, hits give low values 0.975 | S. cerevisiae deletion strains, locus YMR307W, strain GAS1, hits give low values 1.09 | S. cerevisiae deletion strains, locus YNL067W, strain RPL9B, hits give low values 0.964 | S. cerevisiae deletion strains, locus YNL071W, strain lat1, hits give low values 1 | S. cerevisiae deletion strains, locus YNL153C, strain GIM3, hits give low values 0.928 | S. cerevisiae deletion strains, locus YNL209W, strain ssb2, hits give low values 0.982 | S. cerevisiae deletion strains, locus YNL233W, strain BNI4, hits give low values 0.993 | S. cerevisiae deletion strains, locus YNL248C, strain rpa49, hits give low values 0.91 | S. cerevisiae deletion strains, locus YNL250W, strain rad50, hits give low values 0.966 | S. cerevisiae deletion strains, locus YNL271C, strain bni1, hits give low values 0.987 | S. cerevisiae deletion strains, locus YNL298W, strain CLA4, hits give low values 0.972 | S. cerevisiae deletion strains, locus YNL307C, strain MCK1, hits give low values 0.982 | S. cerevisiae deletion strains, locus YNL322C, strain KRE1 (second series), hits give low values 0.978 | S. cerevisiae deletion strains, locus YNR049C, strain mso1, hits give low values 0.994 | S. cerevisiae deletion strains, locus YNR052C, strain pop2, hits give low values 0.966 | S. cerevisiae deletion strains, locus YOL012C, strain htz1 0.792 | S. cerevisiae deletion strains, locus YOL147C, strain pex11, hits give low values 0.986 | S. cerevisiae deletion strains, locus YOR001W, strain rrp6, hits give low values 0.954 | S. cerevisiae deletion strains, locus YOR061W, strain CKA2, hits give low values 0.932 | S. cerevisiae deletion strains, locus YOR069W, strain VPS5, hits give low values 0.977 | S. cerevisiae deletion strains, locus YOR070C, strain gyp1, hits give low values 0.966 | S. cerevisiae deletion strains, locus YOR080W, strain dia2, hits give low values 0.978 | S. cerevisiae deletion strains, locus YOR083W, strain WHI5, hits give low values 1 | S. cerevisiae deletion strains, locus YOR106W, strain vam3, hits give low values 0.973 | S. cerevisiae deletion strains, locus YOR136W, strain idh2, hits give low values 0.986 | S. cerevisiae deletion strains, locus YOR144C, strain elg1, hits give low values 0.992 | S. cerevisiae deletion strains, locus YOR184W, strain ser1, hits give low values 0.977 | S. cerevisiae deletion strains, locus YOR265W, strain rbl2, hits give low values 0.981 | S. cerevisiae deletion strains, locus YOR270C, strain vph1, hits give low values 0.921 | S. cerevisiae deletion strains, locus YOR290C, strain snf2, hits give low values 0.967 | S. cerevisiae deletion strains, locus YOR316C, strain cot1, hits give low values 0.974 | S. cerevisiae deletion strains, locus YPL051W, strain arl3, hits give low values 0.923 | S. cerevisiae deletion strains, locus YPL078C, strain atp4, hits give low values 0.992 | S. cerevisiae deletion strains, locus YPL106C, strain sse1, hits give low values 0.966 | S. cerevisiae deletion strains, locus YPL240C, strain hsp82, hits give low values 0.995 | S. cerevisiae deletion strains, locus YPL241C, strain CIN2, hits give low values 0.995 | S. cerevisiae deletion strains, locus YPR119W, strain clb2, hits give low values 0.99 | S. cerevisiae deletion strains, locus YPR141C, strain kar3, hits give low values 0.967 | S. cerevisiae deletion strains, locus YPR163C, strain tif3, hits give low values 0.994 | S. cerevisiae deletion strains, locus YPR167C, strain met16, hits give low values 0.976 | S. cerevisiae deletion strains, strain wtn01, hits give low values 0.969 | S. cerevisiae strains, strain wild type, hits give low values 0.965
active: S. cerevisiae deletion strains, locus YDL185W, strain tfp1, hits give low values 0.895 | S. cerevisiae deletion strains, locus YDR137W, strain rgp1, hits give low values 0.813 | S. cerevisiae deletion strains, locus YGL086W, strain mad1, hits give low values 1.12 [resistant] | S. cerevisiae deletion strains, locus YJL187C, strain SWE1 (second series), hits give low values 0.767 | S. cerevisiae deletion strains, locus YKL085W, strain MDH1 (second series), hits give low values 1.11 [resistant] | S. cerevisiae deletion strains, locus YKL085W, strain MDH1, hits give low values 1.11 [resistant] | S. cerevisiae deletion strains, locus YLR039C, strain RIC1, hits give low values 0.674 | S. cerevisiae deletion strains, locus YLR058C, strain SHM2, hits give low values 0.866
